In PubChem BioAssay (Tox21):
Results filed as inconclusive are left out. Where a call stands in place of a potency, no number is given. The source made the active and inactive calls. Unless noted, calls follow the shape of the full dose curve.

What was measured:
[1] = Nuclear factor erythroid 2-related factor 2/antioxidant responsive element (Nrf2/ARE) small molecule agonists: qHTS cell viability counter screen in human keratinocytes (AID 1919968; active = well fitted curve in the direction sought with a large enough effect in the repeat runs; an effect the other way counts as inactive or inconclusive; also: nearly all actives have a fitted effect of over 55% in size; also: potency is read from the fitted curve at half-maximal effect)
Summary of the method: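 In human HaCaT keratinocytes stably expressing an ARE-driven luciferase, compound exposure lasted 23 h at 37 C under 5% CO2. Viable cells are quantified with a protease-based fluorogenic reagent (CellTiter-Fluor) read 1 h after addition.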

[2] = Nuclear factor erythroid 2-related factor 2/antioxidant responsive element (Nrf2/ARE) small molecule agonists: luciferase reporter gene qHTS assay in human keratinocytes (AID 1919969); also: nearly all actives have a fitted effect of over 35% in size; also: potency is read from the fitted curve at half-maximal effect
[3] = target: Gonadotropin-releasing hormone receptor (Homo sapiens) (UniProt P30968); test: Human gonadotropin-releasing hormone receptor (GnRHR) small molecule agonists, calcium flux assay in GnRHR-HEK293 cells (AID 1920063); also: nearly all actives have a fitted effect of over 35% in size; also: potency is read from the fitted curve at half-maximal effect
Summary of the method: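 Intracellular calcium rise is the read-out: engineered human GnRHR HEK293 cells, dye-loaded, are exposed to DMSO-dissolved compounds and fluorescence at Ex/Em 480/540 is tracked for 3 min.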

[4] = target: KiSS-1 receptor (Homo sapiens) (UniProt Q969F8); test: Human kisspeptin (KISS1R) small molecule agonists, calcium flux assay in KISS1R-HEK293 cells (AID 1920064; active = well fitted curve in the direction sought with a large enough effect in the repeat runs; an effect the other way counts as inactive or inconclusive)
Summary of the method: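 Concentration-response testing used 15 concentrations in triplicate on human KISS1R-expressing HEK293 cells. Calcium-dependent fluorescence (Ex/Em 480/540) was followed kinetically for 3 min after compound transfer.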

[5] = G protein-coupled receptor (GPCR) small molecule agonists, calcium flux assay: HEK293 wild type cell line counter screen (AID 1920065)
Summary of the method: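 Fluorescence intensity signals activation. After overnight (18 h) culture and a 1 h calcium dye load at 37 C, compounds are added by pin tool and the plate read at 480/540 nm for 3 min in 1 s steps.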

[6] = p53 small molecule agonists, cell-based qHTS assay with rat liver microsomes (AID 1963578)
Summary of the method: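 Each plate received p53RE-bla cells, then compound, then rat liver microsomes and NADPH (both 0.5 mg/mL final). Plates were held 16 h at 37 C, and beta-lactamase activity was detected with LiveBLAzer over 2 h.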

[7] = p53 small molecule agonists, cell-based qHTS assay with rat liver microsomes: qHTS cell viability counter screen (AID 1963580); also: nearly all actives have a fitted effect of over 45% in size
Summary of the method: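 Cytotoxicity counter screen: intracellular ATP read by CellTiter-Glo luminescence in the p53 reporter wells. HCT-116 p53RE-bla cells were treated for 16 h at 37 C alongside rat liver microsomes and NADPH, each 0.5 mg/mL final.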

[8] = p53 small molecule agonists, cell-based qHTS assay (AID 1963582; active = well fitted activation curve with a large enough effect in the signal ratio in the repeat runs, not every such curve was filed as active; the % refers to the signal ratio; also: potency is read from the fitted curve at half-maximal effect)
Summary of the method: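 After plating, p53RE-bla cells sat 5 h in the incubator; compounds or DMSO vehicle were pinned in; a 16 h incubation at 37 C followed; FRET substrate was added and, 2 h later at RT, fluorescence was measured.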

[9] = target: 5-hydroxytryptamine receptor 2A (Homo sapiens) (UniProt P28223); test: 5-hydroxytryptamine receptor 2A (HTR2A) small molecule antagonists, cell-based qHTS assay (AID 1963586); also: nearly all actives have a fitted effect of over 45% in size; also: potency is read from the fitted curve at half-maximal effect
Summary of the method: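 CHO cells stably expressing human HTR2A were plated for 18 h at 37 C, then loaded with calcium dye for 1 h. Compounds were preincubated 5 min at room temperature before DOI (4 nM solution) was added. Kinetic fluorescence was read for 3 min.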

[10] = target: 5-hydroxytryptamine receptor 2A (Homo sapiens) (UniProt P28223); test: 5-hydroxytryptamine receptor 2A (HTR2A) small molecule agonists, cell-based qHTS assay (AID 1963587); also: nearly all actives have a fitted effect of over 30% in size; also: potency is read from the fitted curve at half-maximal effect
Summary of the method: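 Kinetic calcium-flux fluorescence (2 min, 1 sec intervals) after compound addition in agonist mode. HTR2A-CHO cells were cultured 18 h, then dye-loaded 1 h at 37 C.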

[11] = target: Muscarinic acetylcholine receptor M1 (Homo sapiens) (UniProt P11229); test: Cholinergic receptor muscarinic 1 (CHRM1) small molecule agonists, cell-based qHTS assay (AID 1963589); also: nearly all actives have a fitted effect of over 35% in size
Summary of the method: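 Fluorescent calcium dye reports M1 activation in stably transfected CHO cells. Compounds, 15 concentrations, added after 1 h dye loading at 37 C; kinetic reading at 1 sec intervals.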

[12] = cAMP Responsive Elements (CRE) small molecule antagonists, cell-based qHTS assay (AID 1963591; active = well fitted inhibition curve with a large enough effect in the signal ratio in the repeat runs, not every such curve was filed as active; the % refers to the signal ratio)
Summary of the method: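 Stimulation used NKH477 at a final 0.25 uM for 3 h in compound-treated CRE-bla HEK293T cells, seeded 18 h beforehand. Reporter activity was measured with LiveBLAzer B/G FRET substrate after 2 h at room temperature.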

[13] = target: Beta-2 adrenergic receptor (Homo sapiens) (UniProt P07550); test: Adrenergic beta2 receptor (ADRB2) small molecule antagonists, cell-based qHTS assay (AID 1963592); also: series mostly up to about 92 µM; nearly all actives have a fitted effect of over 50% in size
Summary of the method: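 Assay format: CHO-ADRB2 cells, 18-20hr seeding at 37C/5% CO2, then compound plus 1nM isoproterenol agonist mix for 0.5hr RT. Homogeneous time-resolved fluorescence cAMP detection after 1hr, expressed as 665/615 nm ratio.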

[14] = target: D(2) dopamine receptor (Homo sapiens) (UniProt P14416); test: Dopamine D2 receptor (DRD2) small molecule agonists, cell-based qHTS assay (AID 1963594); also: nearly all actives have a fitted effect of over 35% in size
Summary of the method: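 cAMP accumulation in DRD2-HEK293 cells measured by HTRF after 1 h detection; compounds added 10 min before NKH477 (200nM […]) forskolin-analogue stimulation, 30 min at room temperature, with Ro20-1724 present at 0.1 mM final.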

[15] = target: D(2) dopamine receptor (Homo sapiens) (UniProt P14416); test: Dopamine D2 receptor (DRD2) small molecule antagonists, cell-based qHTS assay (AID 1963595; active = well fitted inhibition curve with a large enough effect in the signal ratio in the repeat runs, with a control signal flat; the % refers to the signal ratio)
Summary of the method: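 Antagonism was scored as restored cAMP in HEK293-DRD2 cells. These cells were stimulated with 200 nM NKH477 and 12 nM quinpirole for 30 min at room temperature, in the presence of 0.1 mM Ro20-1724.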

[16] = target: Muscarinic acetylcholine receptor M1 (Homo sapiens) (UniProt P11229); test: Cholinergic receptor muscarinic 1 (CHRM1) small molecule antagonists, cell-based qHTS assay (AID 1963588); also: nearly all actives have a fitted effect of over 40% in size
Summary of the method: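 Compounds were tested at 15 concentrations in three independent runs. Dye-loaded CHRM1-CHO cells were exposed 5 min at room temperature before stimulation by acetylcholine added at 50nM. Intracellular calcium was read kinetically on FDSS for 3 min.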

[17] = p53 small molecule agonists, cell-based qHTS assay with human liver microsomes: qHTS cell viability counter screen (AID 1963579); also: nearly all actives have a fitted effect of over 45% in size
Summary of the method: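 Tox21 library compounds, delivered from DMSO stocks, were tested on p53RE-bla cells together with 0.5 mg/mL human liver microsomes and 0.5 mg/mL NADPH (final) over 16 h at 37 C; CellTiter-Glo luminescence served as the cytotoxicity measure.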

[18] = cAMP Responsive Elements (CRE) small molecule agonists, cell-based qHTS assay (AID 1963590)
Summary of the method: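 Compound exposure lasted 3 h at 37 C/5% CO2 in CRE-bla HEK 293T cells grown in assay medium with 10% dialyzed FBS and 25 mM HEPES. Reporter signal came from LiveBLAzer B/G FRET substrate, 2 h, room temperature.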

[19] = target: Beta-2 adrenergic receptor (Homo sapiens) (UniProt P07550); test: Adrenergic beta2 receptor (ADRB2) small molecule agonists, cell-based qHTS assay (AID 1963593);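 also: CHO cells stably overexpressing human ADRB2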
Summary of the method: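 CHO cells stably over-expressing ADRB2 were plated overnight at 37C, then dosed with compounds plus a stimulation mix containing 100uM IBMX and 25uM Ro-20-1724 for 0.5hr at room temperature. cAMP was measured by HTRF competition, 1hr.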

[20] = p53 small molecule agonists, cell-based qHTS assay: qHTS cell viability counter screen (AID 1963581); also: nearly all actives have a fitted effect of over 45% in size
Summary of the method: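 Luminescence from CellTiter-Glo, reflecting ATP content, serves as the cytotoxicity measure; it is taken after the 2 h reporter substrate step in HCT-116 p53RE-bla cells dosed for 16 h at 37 C.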

Chain of D(2) dopamine receptor (Homo sapiens) (P14416 whole entry, looked up): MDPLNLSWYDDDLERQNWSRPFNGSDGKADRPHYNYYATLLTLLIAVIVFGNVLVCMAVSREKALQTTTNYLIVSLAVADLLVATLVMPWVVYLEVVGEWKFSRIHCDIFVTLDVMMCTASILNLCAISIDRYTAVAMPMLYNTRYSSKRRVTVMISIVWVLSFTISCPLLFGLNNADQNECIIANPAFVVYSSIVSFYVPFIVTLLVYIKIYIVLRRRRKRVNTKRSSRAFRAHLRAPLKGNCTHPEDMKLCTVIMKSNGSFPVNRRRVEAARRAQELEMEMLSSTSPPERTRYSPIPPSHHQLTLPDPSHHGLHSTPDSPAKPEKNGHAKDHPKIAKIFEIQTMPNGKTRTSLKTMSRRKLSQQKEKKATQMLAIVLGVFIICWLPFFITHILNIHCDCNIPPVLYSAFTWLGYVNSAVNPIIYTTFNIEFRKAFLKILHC
Chain of Beta-2 adrenergic receptor (Homo sapiens) (P07550 whole entry, looked up): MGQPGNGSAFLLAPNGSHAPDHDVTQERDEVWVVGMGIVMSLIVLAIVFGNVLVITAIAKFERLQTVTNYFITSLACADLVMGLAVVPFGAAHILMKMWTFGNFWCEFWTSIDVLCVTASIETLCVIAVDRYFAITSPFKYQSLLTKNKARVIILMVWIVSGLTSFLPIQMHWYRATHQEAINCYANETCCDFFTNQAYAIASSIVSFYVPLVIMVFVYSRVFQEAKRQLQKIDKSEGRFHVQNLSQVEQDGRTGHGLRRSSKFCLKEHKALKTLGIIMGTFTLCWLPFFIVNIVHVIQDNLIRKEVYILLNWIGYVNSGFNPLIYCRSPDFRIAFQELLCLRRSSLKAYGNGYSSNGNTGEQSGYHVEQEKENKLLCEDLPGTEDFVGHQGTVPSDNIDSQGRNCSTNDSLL
Chain of 5-hydroxytryptamine receptor 2A (Homo sapiens) (P28223 whole entry, looked up): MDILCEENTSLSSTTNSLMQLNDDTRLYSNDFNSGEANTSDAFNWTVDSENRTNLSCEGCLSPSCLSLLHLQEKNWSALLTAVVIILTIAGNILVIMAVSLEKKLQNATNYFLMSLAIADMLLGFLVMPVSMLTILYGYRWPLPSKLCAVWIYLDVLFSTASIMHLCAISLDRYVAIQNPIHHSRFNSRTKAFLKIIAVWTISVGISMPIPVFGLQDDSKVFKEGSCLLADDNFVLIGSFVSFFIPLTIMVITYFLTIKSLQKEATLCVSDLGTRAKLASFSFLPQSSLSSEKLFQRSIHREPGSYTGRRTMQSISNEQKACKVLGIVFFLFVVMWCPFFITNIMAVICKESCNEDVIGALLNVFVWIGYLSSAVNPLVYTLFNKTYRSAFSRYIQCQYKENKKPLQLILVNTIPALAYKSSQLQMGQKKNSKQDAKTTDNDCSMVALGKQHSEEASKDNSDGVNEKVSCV
Chain of Gonadotropin-releasing hormone receptor (Homo sapiens) (P30968 whole entry, looked up): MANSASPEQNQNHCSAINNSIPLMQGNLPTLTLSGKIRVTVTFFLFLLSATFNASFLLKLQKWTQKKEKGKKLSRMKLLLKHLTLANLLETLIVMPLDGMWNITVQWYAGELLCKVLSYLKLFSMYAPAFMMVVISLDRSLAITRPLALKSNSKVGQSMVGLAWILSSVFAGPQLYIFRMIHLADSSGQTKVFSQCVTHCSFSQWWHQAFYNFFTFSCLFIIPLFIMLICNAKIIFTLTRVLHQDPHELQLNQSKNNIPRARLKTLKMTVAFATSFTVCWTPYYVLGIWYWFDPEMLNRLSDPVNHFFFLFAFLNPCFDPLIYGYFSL
Chain of KiSS-1 receptor (Homo sapiens) (Q969F8 whole entry, looked up): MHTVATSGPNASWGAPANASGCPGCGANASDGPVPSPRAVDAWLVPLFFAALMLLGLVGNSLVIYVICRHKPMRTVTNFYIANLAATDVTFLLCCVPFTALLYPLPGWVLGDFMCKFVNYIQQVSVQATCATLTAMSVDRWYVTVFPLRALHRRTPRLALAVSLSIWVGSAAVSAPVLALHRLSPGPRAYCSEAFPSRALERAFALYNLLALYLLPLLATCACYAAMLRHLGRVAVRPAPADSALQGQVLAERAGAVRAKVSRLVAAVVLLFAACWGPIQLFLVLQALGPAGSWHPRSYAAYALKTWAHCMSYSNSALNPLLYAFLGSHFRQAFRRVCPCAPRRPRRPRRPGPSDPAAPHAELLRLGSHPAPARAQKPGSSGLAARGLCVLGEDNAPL
Chain of Muscarinic acetylcholine receptor M1 (Homo sapiens) (P11229 whole entry, looked up): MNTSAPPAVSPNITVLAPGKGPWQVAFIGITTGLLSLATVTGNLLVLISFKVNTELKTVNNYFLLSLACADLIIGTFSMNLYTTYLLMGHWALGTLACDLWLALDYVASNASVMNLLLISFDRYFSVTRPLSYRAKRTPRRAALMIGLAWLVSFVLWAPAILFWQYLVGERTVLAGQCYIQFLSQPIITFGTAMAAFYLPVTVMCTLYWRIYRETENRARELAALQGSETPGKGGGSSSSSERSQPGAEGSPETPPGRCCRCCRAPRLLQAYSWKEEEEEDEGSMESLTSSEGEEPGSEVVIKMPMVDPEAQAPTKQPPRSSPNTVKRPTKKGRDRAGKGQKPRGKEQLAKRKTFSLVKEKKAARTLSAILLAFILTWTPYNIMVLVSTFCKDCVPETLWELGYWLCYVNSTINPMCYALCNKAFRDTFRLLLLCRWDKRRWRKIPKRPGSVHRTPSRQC

SMILES	Potency [1]	Potency [2]	Potency [3]	Potency [4]	Potency [5]	Potency [6]	Potency [7]	Potency [8]	Potency [9]	Potency [10]	Potency [11]	Potency [12]	Potency [13]	Potency [14]	Potency [15]	Potency [16]	Potency [17]	Potency [18]	Potency [19]	Potency [20]
O=C1c2ccccc2C(=O)C1C(=O)C(c1ccccc1)c1ccc(Cl)cc1 (configuration not stated)	15.4 µM (active)	inactive	17.4 µM (active)	inactive	inactive	inactive	inactive	inactive	4.21 µM (active)	49 µM (active)	inactive	inactive	inactive	inactive	inactive	–	–	–	–	–
O=S(=O)(O)C(F)(F)C(F)(F)C(F)(F)C(F)(F)F	inactive	72.7 µM (active)	inactive	inactive	inactive	inactive	–	–	inactive	–	inactive	–	inactive	–	inactive	inactive	–	–	–	–
CCCOc1nn(C(=O)NS(=O)(=O)c2ccccc2C(=O)OC)c(=O)n1C	inactive	68.3 µM (active)	inactive	inactive	inactive	inactive	inactive	inactive	inactive	inactive	inactive	inactive	inactive	inactive	inactive	inactive	inactive	inactive	inactive	–
CC(C)(OO)c1ccccc1	inactive	inactive	inactive	inactive	inactive	inactive	inactive	inactive	inactive	inactive	inactive	inactive	inactive	–	inactive	inactive	–	–	–	inactive
CCS(=O)(=O)CCSP(=O)(OC)OC	inactive	61.1 µM (active)	inactive	inactive	inactive	–	inactive	inactive	inactive	inactive	inactive	–	–	–	–	inactive	inactive	inactive	–	inactive
COC(=O)c1ccccc1S(=O)(=O)NC(=O)N(C)c1nc(C)nc(OC)n1	inactive	inactive	inactive	inactive	inactive	inactive	–	inactive	–	inactive	inactive	inactive	inactive	inactive	inactive	inactive	inactive	inactive	–	inactive
N[C@@H](Cc1ccc(Oc2cc(I)c(O)c(I)c2)c(I)c1)C(=O)O	inactive	inactive	inactive	inactive	inactive	inactive	inactive	inactive	–	–	inactive	inactive	inactive	–	inactive	inactive	inactive	inactive	–	–
CCCCCl	inactive	inactive	inactive	inactive	inactive	inactive	inactive	inactive	inactive	inactive	–	inactive	inactive	inactive	inactive	inactive	inactive	inactive	–	–
Clc1cccc(N2CCNCC2)c1	inactive	inactive	inactive	inactive	inactive	inactive	inactive	–	–	–	inactive	inactive	–	inactive	inactive	inactive	inactive	inactive	–	–
CC[C@]1(O)CC[C@H]2[C@@H]3CCC4=CCCC[C@@H]4[C@H]3CC[C@@]21C	inactive	inactive	inactive	inactive	inactive	inactive	inactive	–	–	–	–	inactive	–	inactive	inactive	–	inactive	inactive	inactive	inactive
COC(=O)C(C)N(C(=O)Cc1ccccc1)c1c(C)cccc1C (configuration not stated)	inactive	inactive	inactive	inactive	inactive	inactive	inactive	–	inactive	inactive	inactive	–	inactive	–	inactive	inactive	inactive	–	–	inactive
Oc1ccc(Cc2ccc(O)cc2)cc1	inactive	inactive	inactive	inactive	inactive	inactive	inactive	inactive	–	inactive	inactive	inactive	inactive	inactive	inactive	inactive	inactive	inactive	–	–
O=c1oc2ccccc2c(O)c1Cc1c(O)c2ccccc2oc1=O	inactive	inactive	inactive	inactive	inactive	inactive	inactive	5 µM (active)	–	–	–	inactive	inactive	inactive	inactive	–	inactive	–	inactive	–
CC1N=C(N)OC1c1ccccc1 (configuration not stated)	inactive	inactive	inactive	inactive	inactive	inactive	–	inactive	inactive	inactive	inactive	inactive	–	inactive	–	inactive	inactive	inactive	inactive	inactive
CO/N=C(/C1=NOCCO1)c1ccccc1Oc1ncnc(Oc2ccccc2Cl)c1F	inactive	inactive	inactive	inactive	inactive	inactive	inactive	–	–	inactive	inactive	inactive	inactive	–	–	inactive	–	–	–	–
c1cc[n+]2c(c1)-c1cccc[n+]1CC2	inactive	inactive	inactive	inactive	inactive	inactive	inactive	–	inactive	inactive	–	inactive	inactive	inactive	inactive	inactive	–	inactive	–	–
